Experimental data: PubChem BioAssay (NCATS)
Results filed as inconclusive are left out. Where a call stands in place of a potency, no number is given. Calls of active or inactive are those of the source. The call rests on the fitted dose curve; in most records, active means well fitted inhibition curve with a large enough effect; inconclusive means small, poorly fitted or top-dose-only effect; inactive means flat fitted curve, though single readings scatter.

What was measured:
Experiment in all cases: qHTS profiling for inhibitors of Plasmodium falciparum proliferation (AID 504749); further: nearly all actives have a fitted effect of over 60% in size
Settings in all cases: P. falciparum in erythrocytes, SYBR Green DNA, 72 h; series mostly up to 28.7 µM
3D7 = system: 3D7
How it was run: (§1)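 Each compound contacts P. falciparum-infected red blood cells for 72 h at 37 C; lysis buffer (Tris, EDTA, saponin, Triton X, SYBR Green I) is added and fluorescence measured next morning; values normalized to controls.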

7G8 = system: 7G8
How it was run: as §1

AA1029 = system: AA1029
How it was run: as §1

AS120 = system: AS120
How it was run: as §1

ATS189 = system: ATS189
How it was run: as §1

ATS95 = system: ATS95
How it was run: as §1

C2A = system: C2A
How it was run: as §1

CP185 = system: CP185
How it was run: as §1

CP191 = system: CP191
How it was run: as §1

CP192 = system: CP192
How it was run: as §1
Potency means the concentration at half of the fitted maximal effect.

Row | Compound | Potency (3D7) | Potency (7G8) | Potency (AA1029) | Potency (AS120) | Potency (ATS189) | Potency (ATS95) | Potency (C2A) | Potency (CP185) | Potency (CP191) | Potency (CP192)
1 | CCN(CC)CCC(=O)N1c2ccccc2Sc2ccc(C(F)(F)F)cc21 | inactive | 11200 nM (active) | inactive | inactive | inactive | inactive | inactive | inactive | inactive | inactive
2 | CN1c2c(nc(N)[nH]c2=O)NCC1CNc1ccc(C(=O)NC(CCC(=O)O)C(=O)O)cc1 (stereo not given) | inactive | inactive | inactive | inactive | inactive | inactive | inactive | inactive | inactive | inactive
3 | CSCCC(N)C(=O)O (stereo not given) | inactive | inactive | inactive | inactive | inactive | inactive | inactive | inactive | inactive | inactive
4 | Cc1cccc(Nc2ncccc2C(=O)O)c1C | inactive | inactive | inactive | inactive | inactive | inactive | inactive | inactive | inactive | inactive
5 | [O]=[Bi][O][Bi]=[O] | inactive | inactive | inactive | inactive | inactive | inactive | inactive | inactive | inactive | inactive
6 | CC(C)(Oc1ccc(C2CCCc3ccccc32)cc1)C(=O)O (stereo not given) | inactive | inactive | inactive | inactive | inactive | inactive | inactive | inactive | inactive | inactive
7 | COC(=O)CCC[N+](C)(C)C | inactive | inactive | inactive | inactive | inactive | inactive | inactive | inactive | inactive | inactive
8 | CC(O)CN(C)C (stereo not given) | inactive | inactive | inactive | inactive | inactive | inactive | inactive | inactive | inactive | inactive
9 | O=c1[nH]c(=O)n([C@H]2C[C@H](O)[C@@H](CO)O2)cc1/C=C/Br | inactive | inactive | inactive | inactive | inactive | inactive | inactive | inactive | inactive | inactive
10 | C=C(C)C1CC=C(C)CC1 (stereo not given) | inactive | inactive | inactive | inactive | inactive | inactive | inactive | inactive | inactive | inactive
11 | c1ccc(-n2cnnn2)cc1 | inactive | inactive | inactive | inactive | inactive | inactive | inactive | inactive | inactive | inactive
12 | O=C1[O][Bi][O]c2ccccc21 | inactive | inactive | inactive | inactive | inactive | inactive | inactive | inactive | inactive | inactive
13 | CCCc1ccc(C(=O)O)cc1 | inactive | inactive | inactive | inactive | inactive | inactive | inactive | inactive | inactive | inactive
14 | O=C1c2ccccc2CN2C(=O)c3ccccc3CN12 | inactive | inactive | inactive | inactive | inactive | inactive | inactive | inactive | inactive | inactive
15 | CN(CCO)CC(O)Cn1cnc2c1c(=O)n(C)c(=O)n2C (stereo not given) (tested in a mixture with another compound) | inactive | inactive | inactive | inactive | inactive | inactive | inactive | inactive | inactive | inactive
16 | COc1ccc(/C=N/NC(=O)c2ccncc2)c(C(=O)O)c1OC | inactive | inactive | inactive | inactive | inactive | inactive | inactive | inactive | inactive | inactive
17 | CCC(C)[C@@H](N)C(=O)O (stereo not given in full) | inactive | inactive | inactive | inactive | inactive | inactive | inactive | inactive | inactive | inactive

Row | Compound | Potency (3D7) | Potency (7G8) | Potency (AA1029) | Potency (AS120) | Potency (ATS189) | Potency (ATS95) | Potency (C2A) | Potency (CP185) | Potency (CP191) | Potency (CP192)
18 | CCCCC[C@H](O)/C=C/[C@@H]1[C@H]2C/C(=C/CCCC(=O)O)O[C@H]2C[C@H]1O | inactive | inactive | inactive | inactive | inactive | inactive | inactive | inactive | inactive | inactive
19 | CC(=O)NCCCS(=O)(=O)O | inactive | inactive | inactive | inactive | inactive | inactive | inactive | inactive | inactive | inactive
20 | CC(=O)Nc1ccc(OC(=O)c2ccccc2O)cc1 | inactive | inactive | inactive | inactive | inactive | inactive | inactive | inactive | inactive | inactive
21 | CCCCC(CC)COS(=O)(=O)O (stereo not given) | inactive | inactive | inactive | inactive | inactive | inactive | inactive | inactive | inactive | inactive
22 | CCC(O)c1ccccc1 (stereo not given) | inactive | inactive | inactive | inactive | inactive | inactive | inactive | inactive | inactive | inactive
23 | O=C1CCC(=O)N1CO | inactive | inactive | inactive | inactive | inactive | inactive | inactive | inactive | inactive | inactive
24 | CC(C)[C@@H](N)C(=O)O | inactive | inactive | inactive | inactive | inactive | inactive | inactive | inactive | inactive | inactive
25 | O=C(O)CCCC/C=C(\c1ccccc1)c1cccnc1 | inactive | inactive | inactive | inactive | inactive | inactive | inactive | inactive | inactive | inactive
26 | O=C(NNCS(=O)(=O)O)c1ccncc1 | inactive | inactive | inactive | inactive | inactive | inactive | inactive | inactive | inactive | inactive
27 | C=CC(=O)O | inactive | inactive | inactive | inactive | inactive | inactive | inactive | inactive | inactive | inactive
28 | FC(F)(F)C(F)(F)C(F)(F)C(F)(F)C(F)(F)F | inactive | inactive | inactive | inactive | inactive | inactive | inactive | inactive | inactive | inactive
29 | CN=C1C=CC(=C(c2ccc(N(C)C)cc2)c2ccc(N(C)C)cc2)C=C1 | 708 nM (active) | 282 nM (active) | 708 nM (active) | 1000 nM (active) | 447 nM (active) | 1120 nM (active) | 447 nM (active) | 447 nM (active) | 282 nM (active) | 849 nM (active)
30 | CCCc1nc(C(C)(C)O)c(C(=O)OCc2oc(=O)oc2C)n1Cc1ccc(-c2ccccc2-c2nn[nH]n2)cc1 | inactive | inactive | inactive | inactive | inactive | inactive | inactive | inactive | inactive | inactive
31 | CCCCCCOC(=O)c1cccnc1 | inactive | inactive | inactive | inactive | inactive | inactive | inactive | inactive | inactive | inactive
32 | CCc1ncnc2cc(OC)c(OC)cc12 | inactive | inactive | inactive | inactive | inactive | inactive | inactive | inactive | inactive | inactive
33 | FC(F)OC(Cl)C(F)(F)F (stereo not given) | inactive | inactive | inactive | inactive | inactive | inactive | inactive | inactive | inactive | inactive
34 | CCCCCCCCCCCCCCCCCCCCCC(=O)Nc1ccn([C@@H]2O[C@H](CO)[C@@H](O)[C@@H]2O)c(=O)n1 | inactive | inactive | inactive | inactive | inactive | inactive | inactive | inactive | inactive | inactive
